# Data: PubChem BioAssay AID651958 (The Scripps Research Institute Molecular Screening Center, 2012)
# Out of some 370,000 compounds screened, about 2,000 (0.54%) were called active. No stated cut-off is given here; in the data, active means inhibition above about 30%; inactive means the rest. Shown is part of a subset that was picked to be rich in actives.
# Test system: Crimean-Congo hemorrhagic fever virus L polyprotein viral ovarian tumor (vOTU) protease domain
# Test: CCHFV vOTU protease inhibitors, primary screen, biochemical, Pep-AMC substrate, fluorescence (AID 651958); further: 0% = vehicle wells with enzyme and 100% = no enzyme wells
# Details: at 11.5 µM, hits give high values
row,Compound,inhibition
1,COc1cc(Cl)c(C)cc1NC(=O)[C@@H]1CCCN1C(=O)c1cccs1,-1.68% (inactive)
2,Clc1ccc(C2=CSC3=Nc4cccc5cccc(c45)N23)cc1,103% (active)
3,COC(=O)c1ccc(CN2C(=O)[C@]3(OCCC=C[C@H]3C)c3c(Br)cccc32)cc1,10.2% (inactive)
4,Cc1ccc(-c2ccc(/C=C(\C#N)C(N)=S)o2)c([N+](=O)[O-])c1,16.7% (inactive)
5,O=S(=O)(Cc1noc(-c2ccc(OC(F)(F)F)cc2)n1)c1ccc(F)cc1,2.35% (inactive)
6,NNC(=O)c1cccc(COCC(F)(F)C(F)F)c1,-1.18% (inactive)
7,CC1=C(C(=O)N2CCOCC2)CC(CC(=O)NCC2CCCCC2)C(=O)N1Cc1ccc(F)cc1 (centres undefined),14% (inactive)
8,COc1cccc(NC(=O)CS(=O)(=O)c2cn(CC(=O)N3CCOCC3)c3ccccc23)c1,6.34% (inactive)
9,Cc1ccc(C)c(NC(=O)c2cc(-c3cc(C)cc(C)c3O)n[nH]2)c1,-1.49% (inactive)
10,CC(=O)N1CCN(c2ccc(NCc3ccc(C(C)C)cc3)cc2)CC1,34.2% (active)
11,O=C(NCc1ccc(F)cc1)c1cc(C2CCCCN2C(=O)c2ccccn2)on1 (centres undefined),11.8% (inactive)
12,Cc1ccc(O)c(NC(=O)c2cc(-c3ccco3)on2)c1,-0.2% (inactive)
13,CCOC(=O)c1cc2c(=O)[nH]c(C(Cl)(Cl)Cl)nc2o1,-3.85% (inactive)
14,C=CCn1c(N)cc(=O)nc1SCC(=O)Nc1cccc2ccccc12,-1.46% (inactive)
15,CCCCC[C@@H]1C=C(C(=O)OCC)[C@H](c2ccccc2)N1S(=O)(=O)c1ccc(C)cc1,11% (inactive)
16,CC1=C2C(=O)C3C(CC=C4CC(OC5OC(O)C(O)C(O)C5CO)CCC43C)C2CCC12OC1CC(C)CNC1C2C (centres undefined),-3.46% (inactive)
17,O=C(CCS(=O)(=O)c1ccccc1)Nc1ccc(Cl)c(Cl)c1,13.1% (inactive)
18,Cc1ccnc(NS(=O)(=O)c2ccc(NC(=O)c3oc4ccc(F)cc4c3C)cc2)n1,-2.26% (inactive)
19,Cc1cc(C)cc(NC(=S)NCCCN2CCOCC2)c1,0.01% (inactive)
20,CC(C)c1ccc(O)c(CN2CCN(c3ccccc3)CC2)c1,-12.4% (inactive)
21,COCCCNS(=O)(=O)c1cccc(S(=O)(=O)c2cccc(S(=O)(=O)NCCCOC)c2)c1,-10.2% (inactive)
22,CCN(CC)P(=O)(Oc1cccc(C)c1)N(CC)CC,32.4% (active)
23,COc1ccc2c(c1)CCc1cn3ncc(C#N)c3nc1-2,-345% (inactive)

row,Compound,inhibition
1,CCN1CCN(CC(=O)c2cc(OC)c(OC)c(OC)c2)CC1,-2.49% (inactive)
2,COCc1[nH][nH]c(=O)c1C=Nc1ccc(F)cc1F,4.69% (inactive)
3,CN1[C@H](Cc2ccccc2)COc2cccc(N3CCSCC3)c2S1(=O)=O,-7.16% (inactive)
4,COc1ccc(C2c3[nH]c4ccccc4c3C[C@H]3C(=O)N(CC(C)C)CC(=O)N23)c(OC)c1 (some centres undefined),-0.95% (inactive)
5,COc1ccc(C(C(=O)NC(C)(C)C)N(C(=O)Cn2nnc3ccccc32)c2ccc(C(C)=O)cc2)cc1O (centres undefined),21.7% (inactive)
6,CCCc1ccc(OCC(O)CN2CCN(CCO)CC2)cc1 (centres undefined),-10.8% (inactive)
7,COCCNC(=O)Nc1ccc2nc(-c3ccco3)c(-c3ccco3)nc2c1,36% (active)
8,CCc1ccc2c(c1)C1(NN=C(c3ccccc3)S1)C(=O)N2 (centres undefined),1.82% (inactive)
9,FC(F)(F)c1cc(C(F)(F)F)c2ccc(N3CCN(c4ccccc4)CC3)nc2n1,-0.35% (inactive)
10,O=C(O)c1cc(S(=O)(=O)Nc2ccc3cn[nH]c3c2)ccc1Br,36% (active)
11,COc1cc(CN2CCCN(C)CC2)c([N+](=O)[O-])cc1OC,-3.03% (inactive)
12,COc1cc(OC)cc(C(=O)NCCN2CCC3(CC2)C(=O)NCN3c2ccccc2)c1,-10.2% (inactive)
13,Cc1cc(OC(C)C(=O)Nc2ccc(S(=O)(=O)Nc3onc(C)c3C)cc2)cc(C)c1Cl (centres undefined),35.2% (active)
14,CCNC(=S)N1CCN(S(=O)(=O)c2ccc(Cl)s2)CC1,11.2% (inactive)
15,COc1cc(CCC(=O)OCC(=O)Nc2cccc(S(N)(=O)=O)c2)cc(OC)c1OC,-0.39% (inactive)
16,COc1cc2c(cc1OC)C(c1cccc([N+](=O)[O-])c1)=NCC2,10.7% (inactive)
17,CCN(CC)c1ccc(NC(=O)CN2C(=O)NC3(CCc4ccccc43)C2=O)cc1 (centres undefined),-2.95% (inactive)
18,CCc1ccc(C2C(C#N)=C(N)N(N(C)C)C3=C2C(=O)CCC3)s1 (centres undefined),1.4% (inactive)
19,Cc1cc(F)ccc1S(=O)(=O)Nc1ncnc2scc(-c3ccc(F)cc3)c12,-9.09% (inactive)
20,COc1ccc(CN(Cc2ccco2)S(=O)(=O)c2ccc(S(=O)(=O)N3CCCC3)cc2)cc1,-4.58% (inactive)
21,Cc1ccc(S(=O)(=O)N2CCC(=O)N([C@H](COCc3ccccc3)Cc3ccccc3)CC2)cc1,4.4% (inactive)
22,Cc1ccc(NC(=S)NCCN2CCOCC2)cc1,36.5% (active)
23,O=C(c1ccc(N2CCCC2=O)cc1)N1CCN(c2ccc(C(F)(F)F)cc2[N+](=O)[O-])CC1,3.99% (inactive)

row,Compound,inhibition
1,Cc1noc(C)c1S(=O)(=O)N(C)C[C@H]1OCCCC[C@@H](C)Oc2ccc(NC(=O)CCCN(C)C)cc2C(=O)N([C@H](C)CO)C[C@@H]1C,-8.1% (inactive)
2,O=C(C(=O)N1CCC(CNS(=O)(=O)Cc2ccccc2)CC1)c1cc2ccccc2o1,-0.44% (inactive)
3,O=[N+]([O-])c1cc(S(=O)(=O)Nc2cccc(Cl)c2)ccc1N=Nc1c(O)[nH]c2ccccc12,-13% (inactive)
4,Oc1ccc(CNc2ccccc2O)cc1,37% (active)
5,Cc1cc(C)c2c(=O)[nH]c(SCC(=O)Nc3ccc(Br)cc3)nc2n1,36% (active)
6,Cc1ccc(OC(=O)c2c(C)nn(-c3ccccc3)c2C)cc1,-6.31% (inactive)
7,O=C(Nc1cccc2c1CCCC2)C1CCN(C(=O)NC2CCCCC2)CC1,-8.92% (inactive)
8,CCOC(=O)N/N=C1\CC(C)S(=O)(=O)c2ccc(Cl)cc21 (centres undefined),-1.67% (inactive)
9,Cn1c(=NC(=O)c2ccco2)sc2cccc(F)c21,5.27% (inactive)
10,COc1ccc(CCN2C(=O)N(c3ccc(OC)cc3)C(=O)C2CC(=O)Nc2ccc(OC)cc2)cc1 (centres undefined),4.43% (inactive)
11,CC1=NN(c2ccc(Cl)c(C(=O)O)c2)C(=O)/C1=C/c1ccc(-c2ccccc2[N+](=O)[O-])o1,32.7% (active)
12,Cc1ccc(S(=O)(=O)N2CCN(C(=O)Cn3c(=O)cnc4ccccc43)CC2)c(C)c1,14.9% (inactive)
13,O=C(O)c1ccccc1/C=N/Nc1ccc(S(=O)(=O)Nc2ccc(Cl)cc2)cc1[N+](=O)[O-],31.2% (active)
14,CCn1nnnc1SCC(=O)Nc1ccc(N(C)C)cc1,30.6% (active)
15,O=C(CNCc1ccco1)Nc1cc(S(=O)(=O)N2CCOCC2)ccc1N1CCCC1,-3.18% (inactive)
16,CCOC(=O)c1ccc(NC(=O)c2nc[nH]c2C(=O)N[C@@H](CCCCNC(=O)OC(C)(C)C)C(=O)OC(C)(C)C)cc1,29.6% (active)
17,CC(=O)Nc1ccc(C(=O)NNC(=O)CCCCC(=O)NNC(=O)c2ccc(NC(C)=O)cc2)cc1,2.99% (inactive)
18,COc1ccc(C(=O)OCC(=O)c2ccc(Cl)s2)c(OC)c1OC,7.84% (inactive)
19,CCn1c(C)nc2cc(C(=O)NNS(=O)(=O)c3ccc(C)cc3C)ccc21,-9.65% (inactive)
20,COc1ccc(CNS(=O)(=O)c2cc3c4c(c2)CCN4C(=O)CC3)cc1,9.3% (inactive)
21,CC(C)(C)NC(=O)C(c1ccco1)N(Cc1ccc2c(c1)OCO2)C(=O)Cn1nnc2ccccc21 (centres undefined),5.93% (inactive)
22,Cc1cc(OCCN2CCCC2)cc(C(C)C)c1,-8.52% (inactive)
23,O=C1NC[C@@H](CCCCN2CCN(CCc3ccc(O)cc3)C(=O)C2=O)N(CC2CCCCC2)C1=O,-7.64% (inactive)

row,Compound,inhibition
1,CSc1ccccc1NC(=O)CN(C)CC(=O)Nc1cccc(Br)c1,0.92% (inactive)
2,Cc1cc(C)cc(NC(=S)NCCc2c[nH]c3ccccc23)c1,30.6% (active)
3,NCCN1CCN2C(=O)CN(C(=O)c3ccccc3)CC12 (centres undefined),12.1% (inactive)
4,C#CCO[C@@H]1C[C@H](n2cnc3c(=O)[nH]c(NC(=O)C(C)C)nc32)O[C@@H]1CO,-9.39% (inactive)
5,Cc1ccc(OCc2nnc(SC/C=C/c3ccccc3)n2Cc2ccco2)cc1,31.9% (active)
6,COc1ccccc1CCNS(=O)(=O)c1cc2c3c(c1)C(C)C(=O)N3CCC2 (centres undefined),14% (inactive)
7,O=C1Nc2cc(C(=O)N3CCN(c4ccc(F)cc4)CC3)ccc2NC1CSCc1cccc(F)c1 (centres undefined),32.1% (active)
8,Cc1cc(NS(=O)(=O)c2ccccc2)no1,-7.1% (inactive)
9,COc1ccccc1C1C(C#N)=C(N)Oc2c1c(-c1ccccc1)nn2-c1ccccc1 (centres undefined),31% (active)
10,CCCc1ccc(C(O)c2ncc(-c3cccc(OC)c3)[nH]2)cc1 (centres undefined),23.9% (inactive)
11,Cc1ccc(S(=O)(=O)N(C)CC(=O)NCCc2c[nH]c3ccccc23)cc1,1.27% (inactive)
12,CSCCC(NC(=O)COc1ccccc1)C(=O)N(C)CC(=O)Nc1ccc(C)cc1 (centres undefined),9.4% (inactive)
13,Cc1ccc(S(=O)(=O)N2CCOCC2)cc1C(=O)NC(=S)N(Cc1ccccc1)C(C)C,-6.59% (inactive)
14,O=C(CCl)NNc1cccc(Cl)n1,2.47% (inactive)
15,Cc1nc2c(C(=O)NCc3cccs3)cnn2c(C)c1Cc1ccc(F)cc1,4.83% (inactive)
16,COc1ccc(C(=O)/C=C/c2ccc(-c3ccccc3)cc2)cc1CSCC(=O)O,29.8% (active)
17,NC(=O)COc1ccc(C23CC4CC(CC(C4)C2)C3)cc1,-6.98% (inactive)
18,COCCn1c(=O)[nH]c(=O)c2cc(C(=O)c3cc(OC)ccc3O)cnc21,16.3% (inactive)
19,COc1ccccc1NC1=NC(c2ccc(Cl)cc2)N=C(N)N1 (centres undefined),2.38% (inactive)
20,O=C(COC(=O)Cc1c[nH]c2ccccc12)NCCc1ccccc1,-6.33% (inactive)
